# Bioassay records as filed in PubChem BioAssay.
# The list is not random: actives were taken first. Their share in the collection is about 2.4%.
# D2 antagonist = D2 dopamine receptor (human) antagonism | P14416 | HEK293 TREx D2 cells, calcium flux, dopamine EC80 | inhibition, % at 10 µM | hit rate 2% among 340,000; in the data active = inhibition above about 30%; inactive = below that, where a call was filed; note: 0% is about no effect
# Target sequence (P14416 whole entry, looked up): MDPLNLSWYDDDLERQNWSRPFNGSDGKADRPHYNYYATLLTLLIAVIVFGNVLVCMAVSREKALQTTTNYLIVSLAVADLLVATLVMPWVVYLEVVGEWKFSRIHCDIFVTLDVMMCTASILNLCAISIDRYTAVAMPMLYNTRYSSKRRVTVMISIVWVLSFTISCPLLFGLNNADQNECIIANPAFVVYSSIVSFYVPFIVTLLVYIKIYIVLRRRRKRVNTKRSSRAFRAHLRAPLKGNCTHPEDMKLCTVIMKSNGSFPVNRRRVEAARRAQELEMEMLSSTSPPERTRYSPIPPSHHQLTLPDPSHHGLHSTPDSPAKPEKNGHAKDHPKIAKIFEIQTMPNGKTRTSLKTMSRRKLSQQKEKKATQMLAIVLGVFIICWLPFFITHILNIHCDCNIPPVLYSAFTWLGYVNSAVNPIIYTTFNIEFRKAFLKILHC
#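 Calcium flux kinetic readout in an inducible HEK293 TREx D2 line plated overnight at 30 C. After 180 s compound exposure, an EC80 dopamine challenge follows with another 180 s kinetic read to detect antagonism.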
# D2 ag-1 = D2 dopamine receptor (human) agonism | AID 485358 | activation, % at 2 µM | P14416 | hit rate 0.53% among 340,000 | HEK293 T-REx D2 cells, calcium flux agonist mode;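 active = activation over 3 SD above normal in the single-dose calcium agonist read, cut at about 30% in these data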; note: 0% is about no effect
#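 Tetracycline-induced HEK293 T-REx cells with force-coupled D2 receptor, plated overnight at 30 C, loaded with no-wash calcium dye. After a 10 s baseline, compound was pin-added and calcium flux read kinetically for 180 s; calcium rises flagged agonists.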
# D2 PAM-1 = positive allosteric modulators of human D2 dopamine receptor. potentiation, % at 10 µM. hit rate 0.34% among 340,000. HEK293 T-REx D2, calcium flux, EC20 dopamine potentiation;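 active = potentiation over 3 SD above the plate norm, cut at about 30% in these data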; note: 0% is about no effect
#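 Using a no-wash calcium dye in inducible, force-coupled HEK293 Trex cells expressing D2, we tracked fluorescence each second for 180 s after compound, then for 180 s after EC20 dopamine to detect augmented signalling.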
# D2 PAM-2 = potentiates the human D2 dopamine receptor allosterically. P14416. DiscoveRx D2 beta-arrestin cells, luminescence, 90 min; 100% = 57 uM dopamine signal. potentiation, % (no concentration beside the values). hit rate 0.23% among 360,000; in the data active = potentiation above about 50%; inconclusive = mostly about 30% to 49%
#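 D2 cells co-treated with compound plus 50 nM dopamine (EC20) for 90 min at 37 deg C to detect potentiation. Beta-arrestin recruitment was read as enzyme-fragment luminescence after 1 h at ambient temperature. Full response was set by 57 uM dopamine.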
# B2AR arrestin = agonists driving beta-arrestin recruitment to human beta2-adrenergic receptor. P07550. AID 492947. hit rate 0.02% among 330,000. beta-arrestin recruitment to beta2AR, cell-based reporter. Potency, µM (series often up to 46.1 µM), without a hit: at the highest dose activation, usual class: activators; active = well fitted activation curve with a large enough effect; inconclusive = small, poorly fitted or top-dose-only effect;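 note: potency is the fitted concentration of half-maximal effect; 0% = DMSO controls and full agonism = EC100 isoproterenol or metaproterenol; nearly all actives have a fitted effect of over 65% in size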
# D2 ag-2 = human D2 receptor agonism in beta-arrestin assay. activation, % (test concentration not listed). P14416. hit rate 0.084% among 360,000. DiscoveRx PathHunter D2 beta-arrestin, luminescence, 90 min; 100% = 57 uM dopamine signal; in the data active = activation above about 40%; inconclusive = between about 15% and that limit
#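 DiscoveRx PathHunter D2 beta-arrestin cells (2,100/well) attached overnight, then compound-stimulated 90 min at 37 C in HBSS/10 mM HEPES/0.1% Tween-20 buffer; beta-galactosidase complementation read by luminescence after 1 h at ambient temperature. Dopamine 57 uM final (EC100) as control.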
# * marks the source's active call; other numbers are inactive results; ? = inconclusive; . = no result shown.
SMILES,D2 antagonist,D2 ag-1,D2 PAM-1,D2 PAM-2,B2AR arrestin,D2 ag-2
FC(F)(F)c1nnc2ccc(NCc3ccccc3)nn12,80*,0,2,2,0%,4
COc1ccc(-c2csc(NCc3ccco3)n2)cc1,-10,0,8,-9,2%,-6
S=C(NCC1CCCO1)Nc1ccc(Nc2ccccc2)cc1 (stereo not drawn),40*,1,-4,-9,-1%,-1
COc1cccc2c1[C@@H]1CN(CCCCn3c(=O)[nH]c4c(sc5ncc(-c6ccccc6)nc54)c3=O)C[C@@H]1CO2,56*,2,-19,-35,0%,-5
COc1ccc(S(=O)(=O)N2CCCN(CC(=O)Nc3cc(NC(C)=O)ccc3OC)CC2)cc1,18,0,2,-3,4%,0
COc1cc(/C=C/C(=O)OC(C)C(=O)c2ccccc2)cc(OC)c1OC (stereo not drawn),-7,0,3,-7,0%,-2
COc1ccc([C@@H]2[C@@H](C)N(c3ccccc3)c3ccccc3C(=O)N2Cc2ccccc2)cc1,.,.,.,5,.,-10
O=C1C=C(Nc2cccnc2)c2ccccc2C1=O,.,.,.,58*,.,12
COc1ccccc1/C=C1\SC(=S)N(CCC(=O)Nc2nnc(C)s2)C1=O,31*,1,-6,-7,0%,1
COc1ccc(C(=O)Nc2ccc(C(=O)OCc3cc(=O)n4nc(C(C)C)sc4n3)cc2)cc1,.,2,16,.,.,.
C=CCNc1nc(NCCN2CCOCC2)nc(N2CCOCC2)n1,0,0,14,-16,0%,0
COc1cc(OC)c(NS(=O)(=O)c2coc(C(N)=O)c2)cc1Cl,-9,0,12,-2,0%,-4
CC(=O)NC(CC(=O)Nc1nc(-c2ccc(N(C)S(C)(=O)=O)cc2)cs1)c1ccccc1 (stereo not drawn),7,1,6,3,0%,3
CC[C@@H](C(=O)[C@@H](C)[C@@H](O)[C@H](C)[C@@H]1O[C@@H]([C@@H](CC)C(=O)O)CC[C@@H]1C)[C@H]1O[C@]2(C=C[C@@H](O)[C@]3(CC[C@@](C)([C@H]4CC[C@](O)(CC)[C@H](C)O4)O3)O2)[C@H](C)C[C@@H]1C,.,.,.,64*,.,13
Cc1ccc(CNC(=O)c2cc3c(s2)CS(=O)(=O)C3)cc1,4,-1,2,-7,0%,1
CCOC(=O)N1CCN(Cc2cccs2)CC1,-7,38*,1,11,0%,?
O=[N+]([O-])c1cccc(/C=C/c2nc[nH]c2[N+](=O)[O-])c1,-7,1,-5,-3,1%,-7
COc1ccc(OC)c(NC(=O)NNS(=O)(=O)c2ccc(C)cc2C)c1,-11,-1,-2,6,-1%,0
O=C(Nc1ccccc1SC(=O)c1ccccc1)c1ccccc1,.,.,.,-12,.,15
O=C(N=NC(=O)c1ccc2c(O)n(C3CCCCC3)c(O)c2c1)c1cccnc1,-22,1,40*,-8,0%,-5
O=C(CN1CCOc2ccccc21)NC1CC1,.,.,.,-1,.,4
CN(C)S(=O)(=O)c1ccc(Cl)c(NC(=O)CN2CCCC2)c1,36*,0,-14,-22,0%,-3
CN1C(C(=O)NCc2cccc(Br)c2)CC2Cn3c(nc4cc(Cl)c(Cl)cc43)C21 (stereo not drawn),0,0,7,-14,0%,0
Cc1cc(NC(=O)CCC(=O)N(CCC(C)C)C(C(=O)NC2CCCC2)c2ccccc2C)no1 (stereo not drawn),51*,1,-2,-1,1%,8
CCOc1ccccc1NC(=O)CN1C(=O)COc2ccc(S(=O)(=O)N3CCOCC3)cc21,36*,0,-2,-16,0%,-2
SMILES,D2 antagonist,D2 ag-1,D2 PAM-1,D2 PAM-2,B2AR arrestin,D2 ag-2
CCCCN(C(=O)Cc1cccc(F)c1)c1c(N)n(CCC)c(=O)[nH]c1=O,37*,2,6,0,0%,0
CCCCN(C)C(=O)c1ccc(S(=O)(=O)N2CCOCC2)cc1,33*,0,3,0,-1%,-2
COc1ccc(CNC(=O)CN2C(=O)C3CCCN3c3ncc(Cl)cc32)cc1 (stereo not drawn),-1,-1,2,-5,0%,-1
COCCn1c(-c2ccccc2)nc(=S)c2c1CC(C)(C)OC2,11,1,37*,29,0%,-2
CC(C)(C)C(=O)COC(=O)CCc1nc2ccccc2[nH]c1=O,31*,1,11,1,0%,3
COc1ccc(NC(=S)N2CCC(N(C)CC3CCCO3)CC2)cc1 (stereo not drawn),30*,-3,13,-6,-1%,0
COc1ccc(NC(=O)c2ccc(-c3ccccc3Cl)o2)cc1,42*,-1,-17,-25,1%,-3
Cc1nc(S/C(=C/c2ccc(-c3cccc(Cl)c3)o2)C(=O)O)n[nH]1,10,0,-4,8,0%,-2
O=C(Nc1ccc(Cl)cc1)N1CCC(c2nc(-c3ccccc3Cl)no2)CC1,31*,0,1,-16,0%,3
O=C(Cc1ccccc1)N/N=C/c1ccccc1Cl,31*,-1,1,-12,-1%,-4
O=C(CN1CCN(c2cccc(Cl)n2)CC1)N1CC(O)CO1 (stereo not drawn),3,0,-3,-8,-1%,0
Cc1cccc(NC(=O)CSc2nc3c([nH]c4ccccc43)c(=O)n2-c2ccc(F)cc2)c1C,.,1,1,.,.,.
CC(Oc1ccc(Br)cc1)C(=O)NCC(c1cccs1)N1CCOCC1 (stereo not drawn),7,-1,9,-5,0%,-3
CC(C)(C)CC(C)(C)c1ccc(O)c(CN2CCN(CCC#N)CC2)c1,4,0,-4,-19,0%,-1
O=C(CCC1CCCC1)NCCS(=O)(=O)N1CCN(c2ccc(F)cc2)CC1,15,2,8,-9,0%,-2
Cc1cc(C)n(CCCNC(=O)C(C)(C)Oc2ccc(Cl)cc2)n1,31*,0,6,-13,0%,0
Cc1ccc(Oc2cc([N+](=O)[O-])cc3c2C(=O)Nc2ccccc2O3)cc1,30*,2,14,6,0%,2
CN1\C(=C/C=C/C=C/C=[N+](C)C)C(C)(C)c2ccccc21,63*,47*,-4,-19,1%,8
CCOc1ccc(S(=O)(=O)Nc2ccccn2)c2ccccc12,10,0,4,-1,0%,1
COCCCNC(=S)NC1CC2CCC(C1)N2Cc1ccccc1 (stereo not drawn),28,0,-12,-16,0%,-4
O=C(c1cc(Br)ccc1OC(F)F)N1CCN2CCCC2C1 (stereo not drawn),33*,0,-3,-4,0%,-1
